Experimental data reported in PMC4336329 (PLoS ONE, 2015).
In all, about 310,000 compounds went through this assay and about 14,000 (4.5%) showed an effect of 50% or more. Effects have a minus sign here. For the sample, strong results were picked, then their nearest neighbours and some compounds at random.

Each compound was assayed against human ether-à-go-go-related gene (hERG) potassium channel (human, UniProt Q12809) (assay: primary screen, population patch clamp on CHO cells stably expressing hERG; higher = less effect of the substance).
human ether-à-go-go-related gene (hERG) potassium channel, sequence (Q12809 whole entry, looked up): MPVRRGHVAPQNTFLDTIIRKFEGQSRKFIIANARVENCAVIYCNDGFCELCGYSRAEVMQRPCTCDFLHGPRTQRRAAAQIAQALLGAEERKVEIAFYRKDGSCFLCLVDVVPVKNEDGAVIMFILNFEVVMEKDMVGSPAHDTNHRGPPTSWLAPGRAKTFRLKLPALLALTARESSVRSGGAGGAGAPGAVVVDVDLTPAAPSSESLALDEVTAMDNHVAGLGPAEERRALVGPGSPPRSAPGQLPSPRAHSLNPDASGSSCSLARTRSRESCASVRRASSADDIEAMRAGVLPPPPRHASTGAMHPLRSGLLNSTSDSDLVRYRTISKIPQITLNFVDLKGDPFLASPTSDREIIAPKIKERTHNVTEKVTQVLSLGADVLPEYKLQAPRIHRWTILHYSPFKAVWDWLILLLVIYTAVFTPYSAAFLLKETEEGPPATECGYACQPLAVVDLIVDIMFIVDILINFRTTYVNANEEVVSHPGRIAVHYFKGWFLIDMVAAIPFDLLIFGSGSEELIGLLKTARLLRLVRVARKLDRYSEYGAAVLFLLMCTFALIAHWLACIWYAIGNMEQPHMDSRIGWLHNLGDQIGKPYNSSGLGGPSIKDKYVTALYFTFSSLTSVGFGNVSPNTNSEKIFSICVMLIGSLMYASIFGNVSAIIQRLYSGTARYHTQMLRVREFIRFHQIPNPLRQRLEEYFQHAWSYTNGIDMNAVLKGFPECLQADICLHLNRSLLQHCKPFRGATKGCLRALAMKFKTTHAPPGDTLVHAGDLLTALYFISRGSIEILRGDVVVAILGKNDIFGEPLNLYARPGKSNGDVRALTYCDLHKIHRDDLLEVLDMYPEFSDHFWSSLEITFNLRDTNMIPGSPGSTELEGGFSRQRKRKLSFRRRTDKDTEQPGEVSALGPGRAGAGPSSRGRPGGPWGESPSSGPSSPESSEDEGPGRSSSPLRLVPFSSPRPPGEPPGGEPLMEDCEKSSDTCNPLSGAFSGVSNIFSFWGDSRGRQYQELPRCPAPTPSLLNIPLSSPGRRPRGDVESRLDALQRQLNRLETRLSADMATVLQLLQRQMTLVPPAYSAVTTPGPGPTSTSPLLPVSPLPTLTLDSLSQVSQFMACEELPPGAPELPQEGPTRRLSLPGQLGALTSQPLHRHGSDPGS
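Note: peak tail current of the secondary pulse compared with the same well before compound.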

Row | SMILES | hERG current change (%, negative = inhibition) at 10uM
1 | COc1ccccc1C1CC(c2ccccc2)=NN1S(=O)(=O)c1ccccc1 (stereo not drawn) | 12%
2 | O=C(c1ccc(-c2ccccc2)cc1)N1CCN(c2ncccn2)CC1 | -5.92%
3 | CN1CCN(C(c2cccc(Cl)c2)c2ccccc2Cl)CC1.O=C(O)/C=C\C(=O)O (stereo not drawn) | -73.1%
4 | O=S(=O)(c1ccc(Nc2ccc3c(c2)OCO3)nc1)N1CCOCC1 | -13.2%
5 | CCc1noc(C)c1C(=O)Nc1ccc(F)c(F)c1 | -15.4%
6 | O=C(CN1CCN(S(=O)(=O)c2ccc(Cl)c(Cl)c2)CC1)N1CCCCC1 | -53.5%
7 | CCN1C(=O)C(=Cc2ccc(C)s2)C(=O)N(CC)C1=S | 5.09%
8 | O=C(CCN1CCN(c2ccc(F)cc2)CC1)Nc1ccccc1F | -43%
9 | C/C=C(\C)CN1CCCC(N(C)CCc2ccc(OC)c(OC)c2)C1 (stereo not drawn) | -27.5%
10 | Cc1ccc(Cn2c(C(CO)Nc3nc(-c4ccc(F)cc4)cs3)nc3ccccc32)cc1 (stereo not drawn) | 15.4%
11 | CCOc1ccccc1N(CC(=O)NC1CCCC1)C(=O)CNC(=O)c1cccs1 | -3.75%
12 | CC1CCN(C(=S)c2ccc(O)cc2)CC1 | -14.1%
13 | O=C(O)C(=O)O.Oc1ccccc1CN1CCN(C(c2ccccc2)c2ccccc2)CC1 | 17%
14 | Cc1ccc(OCC(=O)N/N=C/c2cn(C)c3ccccc23)cc1 | 10.2%
15 | C=CCNCCCOc1ccc(Cl)cc1C(C)(C)C.O=C(O)C(=O)O | -60.8%
16 | CN(C)c1ccc(N2C(=NC(=O)C3CCCO3)SC3CS(=O)(=O)CC32)cc1 (stereo not drawn) | 11.1%
17 | CCOC(=O)c1c(C)n(Cc2ccco2)c2c1cc(O)c1ccccc12 | 6.11%
18 | CCOc1ccc(OCC(=O)OCC(=O)N2CCN(C(=O)c3ccco3)CC2)cc1 | -21.9%
19 | Cc1ccccc1N1CCN(CCCOc2ccc3c(C)cc(=O)oc3c2)CC1 | -75.3%

Row | SMILES | hERG current change (%, negative = inhibition) at 10uM
20 | O=C(Oc1coc(CSc2nnc(NC(=O)c3cccs3)s2)cc1=O)c1ccccc1 | 7.37%
21 | CCc1nnc(NC(=O)C2(C)COC(c3ccc(OC)cc3)OC2)s1 (stereo not drawn) | 10.1%
22 | CC(=O)O.CC1(C)CC(=O)C2=C(C1)NC1=C(C(=O)c3ccccc31)C2c1cc([N+](=O)[O-])ccc1O (stereo not drawn) | -37.1%
23 | CCn1c(NC(=O)c2ccccc2)nc2ccccc21 | 4.47%
24 | Cc1ccc(NS(=O)(=O)c2ccc3oc(=O)ccc3c2)cc1Cl | 3.79%
25 | CCOC(=O)c1c(NC(=O)CC)sc2c1CCN(Cc1ccccc1)C2.Cl | -14.5%
26 | CNc1ccccc1C(=O)OCC(=O)N(CCOC)c1c(N)n(CC(C)C)c(=O)[nH]c1=O | 9.81%
27 | O=C(COc1ccccc1)NC1CCSC1=O (stereo not drawn) | -72.9%
28 | COc1cc(C(=O)NC2CCN(Cc3ccccc3)CC2)cc(Cl)c1OC(C)C | -61.2%
29 | CSc1ccccc1NC(=O)CSc1nnc(CNC(=O)c2ccccc2F)n1C | 11.2%
30 | COc1cc2cc(CCCOC(=O)c3cccc(Br)c3)oc(=O)c2cc1OC | -2.2%
31 | COc1cc(/C=N/NC(=O)CN2CCOCC2)ccc1OCc1ccccc1 | 5.45%
32 | Cc1ccc(-c2n[nH]c(=O)c3ccccc23)cc1S(=O)(=O)NC(C)(C)C | 13.6%
33 | COc1ccc(-n2cc(CNC(C)c3ccncn3)c(-c3cccc(F)c3)n2)cc1 (stereo not drawn) | -59.4%
34 | COc1ccccc1N1CCN(C(=O)c2cc(-c3ccccc3)on2)CC1 | 8.22%
35 | CN(C(=O)c1cccc(NC(=O)c2ccco2)c1)c1ccccc1 | 13.3%
36 | CCOc1cc(C(=O)Nn2cnnc2)cc(OCC)c1OCC | 13.8%
37 | OC(CNCC1COc2ccccc2O1)COc1ccccc1F (stereo not drawn) | 1.11%
38 | CN1CCC(N(C)C(=S)Nc2ccc(SC(F)F)cc2)CC1 | -56.6%

Row | SMILES | hERG current change (%, negative = inhibition) at 10uM
39 | Cc1cccnc1NC(=O)c1cccc(S(=O)(=O)N2CCN(c3ccc(F)cc3)CC2)c1 | -35.1%
40 | COc1cccc2c1-c1c(C(=O)O)cccc1C2=O | 15.7%
41 | CCOC(=O)N1CCN(C(=O)C2CCC(=O)N(Cc3cccc(C(F)(F)F)c3)C2)CC1 (stereo not drawn) | -11.1%
42 | CCCn1c2ccccc2c2nc3ccccc3nc21 | 13%
43 | c1ccc(CSc2nnc3ccc(-c4ccncc4)nn23)nc1 | 7.44%
44 | COC(=O)c1sc(S(=O)(=O)NCCC(=O)O)c(C(=O)OC)c1C | 5.17%
45 | S=C(Nc1ccccc1Oc1ccccc1)NC1CCCC1 | -0.79%
46 | COC(=O)Nc1ccc(S(=O)(=O)NCCCCCC(=O)O)cc1 | -1.56%
47 | c1ccc(-c2[nH]ncc2CN2CCN(Cc3ccc4c(c3)OCO4)CC2)cc1 | -37.9%
48 | CSc1snnc1-c1ccccc1 | 25.6%
49 | Cc1ccc(C2=NN(CCC(=O)NCCC(C)C)C(=O)CC2)cc1 | -24.5%
50 | O=C(CSc1nnnn1C1CCCCC1)Nc1cccc(NC(=O)c2ccco2)c1 | -27.8%
51 | CC(=O)c1ccc(-c2ccc(C(=O)N3CCN(c4ccc(F)cc4)CC3)o2)cc1 | -16.7%
52 | O=C(Nc1cccnc1)/C(N=Nc1cccnc1)=C(\O)c1ccccc1 | -53%
53 | O=C(NCCCCc1ccccc1)c1cccc(Br)c1 | -3.79%
54 | COc1cccc(CN2C(=O)C(C)N(C(=O)c3ccccc3)c3ccccc32)c1 (stereo not drawn) | -5.44%
55 | CCOC(=O)C1=NNC2C(=O)N(CC)C(=O)C12 (stereo not drawn) | 9.23%
56 | S=C(NCc1cccs1)Nc1ccccc1Cl | 9.58%
57 | N=c1c2c(ncn1CCN1CCOCC1)Oc1cc(O)ccc1C2c1ccccc1 (stereo not drawn) | -42.9%
